# According to PubChem BioAssay AID504467 (National Center for Advancing Translational Sciences (NCATS), 2011):
# The campaign covered roughly 330,000 compounds. About 7,700 (2.3%) were called active. About 26% were inconclusive and are not listed. For the sample, actives were picked, then their nearest neighbours and some compounds at random. Values without a mark were called inactive. Calls follow the shape of the dose curve; as a rule, active = well fitted inhibition curve with a large enough effect; inconclusive = small, poorly fitted or top-dose-only effect, or effect the other way; inactive = flat fitted curve, though single readings scatter.
# Assay: qHTS screen for small molecules that inhibit ELG1-dependent DNA repair in human embryonic kidney (HEK293T) cells expressing luciferase-tagged ELG1; also: nearly all actives have a fitted effect of over 55% in size
# Conditions: HEK293T ELG1-luciferase reporter, luminescence, 16 h, DNA damage induced by 5-fluorouridine; series mostly up to 46.1 µM; activity change, negative = inhibition: at the top concentration
# How it was run: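 5-Fluorouridine DNA damage + compound/DMSO, 2,000 cells/well, 16 h, 37 °C/5% CO2. ONE-Glo, 30 min RT, luminescence. Readout = decrease in reporter signal.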
# % is scaled to controls: 0 for no effect and ±100 for the full control effect; potency is read from the fitted curve at half-maximal effect.
Structure (SMILES),Potency,"activity change, negative = inhibition"
COc1ccccc1C(CNC(=O)c1cccc(S(=O)(=O)Nc2ccc(F)cc2)c1)N(C)C (stereo unspecified),–,-1.22%
O=C(Nc1nc(-c2ccc3c(c2)OCO3)cs1)c1ccncc1,7.08 µM (active),–
CCN(c1ccccc1)S(=O)(=O)c1cccc(C(=O)NCc2ccccc2CN2CCOCC2)c1,11.6 µM (active),–
O=C1[C@@H](c2ccccc2)[C@@H](c2ccccc2)N1c1cccnc1,–,17.2%
COc1cccc(N(CC(=O)NC2CCCC2)C(=O)Cn2nnc(-c3ccc(C)o3)n2)c1,–,9.25%
CCCCNc1nc2c(c(=O)n(C)c(=O)n2C)n1Cc1cccc(OC)c1,5.17 µM (active),–
COc1ccccc1CC(=O)NCCc1c[nH]c2ccccc12,–,-6%
Nc1c(Cl)cc(-c2csc(N3CCCC3c3nc4cc(Cl)c(Cl)cc4n3CCOCCO)n2)cc1Cl (stereo unspecified),–,-9.47%
Cn1c(N)c(C(=O)COC(=O)c2cccc(S(=O)(=O)N3CCOCC3)c2)c(=O)n(C)c1=O,–,-10%
O=C(c1ccc(S(=O)(=O)N2CCCC2)cc1)N1CCN(c2ccccc2F)CC1,–,13.3%
CCOc1ccccc1OCC(=O)Nc1ccccc1C(=O)NC1CC1,–,-13.3%
Cc1ccc(C)c(S(=O)(=O)N2CCN(c3ncnc4sccc34)CC2)c1,1.83 µM (active),–
O=C(OCC(=O)N1CCN(C(=O)c2ccco2)CC1)c1ccc(Cl)c(Cl)c1,–,11.7%
Cc1ccccc1C(=O)N1CCC(C(=O)Nc2ccc(S(=O)(=O)N(C)C(C)C)cc2)CC1,16.4 µM (active),–
CC(C)(C)NC(=O)C(c1ccc(Cl)cc1)N(CCO)C(=O)c1snc(C(N)=O)c1N (stereo unspecified),–,-6.16%
O=C(NCCc1ccc(F)cc1)c1ccc(S(=O)(=O)N2CCCCC2)cc1,–,-11.7%
CCOC(=O)C1CCCN(C(=O)c2ccc(C)c(S(=O)(=O)N3CCCCC3)c2)C1 (stereo unspecified),–,-20.4%
COc1cc(C(=O)NCCOC(=O)c2cccc(N(C)C)c2)cc(OC)c1OC,11.6 µM (active),–
CCOc1ccccc1NC(=O)CCc1nnc2ccc(NCc3ccco3)nn12,–,4.95%
O=C(c1cc2ccccc2o1)N1CCN(S(=O)(=O)c2ccc(Cl)s2)CC1,16.4 µM (active),–
COc1ccc(C)cc1NC(=O)CN(C)S(=O)(=O)c1ccc2c(c1)n(C)c(=O)c(=O)n2C,–,7.65%
NC(=O)c1cc(S(=O)(=O)NCCCc2ccco2)cs1,–,0.127%
CCCCNC(=O)c1cn(CC)c2cc(N3CCN(C(=O)c4ccco4)CC3)c(F)cc2c1=O,14.6 µM (active),–

Structure (SMILES),Potency,"activity change, negative = inhibition"
Cc1cc(C)c2cc(CN(Cc3nnnn3Cc3ccc(F)cc3)C3CCCC3)c(=O)[nH]c2c1,–,4.9%
CCOc1ccccc1-c1cc(C(=O)N2CCOCC2)c2ccccc2n1,–,-25.2%
Cc1ccc(Nc2ccc(C(N)=O)cc2[N+](=O)[O-])cc1,–,-8.38%
CCCN(Cc1cc2cccc(C)c2[nH]c1=O)S(C)(=O)=O,–,3.35%
Cc1ccc(S(=O)(=O)N2[C@@H](c3cccc(Cl)c3)C(C(=O)O)=CC[C@H]2c2ccc(Cl)c(Cl)c2)cc1,–,15.3%
CC(OC(=O)/C=C/c1ccccc1)C(=O)Nc1ccc(C(N)=O)cc1 (stereo unspecified),–,17.8%
Cc1ccccc1NC(=O)Nc1ccccc1N1CCCCC1,18.3 µM (active),–
N#C/C(=C(/O)Cc1cccc2ccccc12)c1nc2ccccc2s1,20.6 µM (active),–
COc1ccc(NC(=O)CN(C)C(=O)c2cccc(S(=O)(=O)N3CCN(c4ccccc4)CC3)c2)cc1,–,-24.7%
CC(=O)N1CCSc2ccc(S(=O)(=O)N3CCC(C)CC3)cc21,–,2.5%
Cc1ccc2cc(C)c(N3CCN(c4ccc(F)cc4)CC3)nc2c1,–,2.56%
Cc1ccccc1NC(=O)Cc1nnc(SCC(=O)N2CCN(c3ccccc3)CC2)n1C,–,3.86%
COc1ccc(CCN(C)C(=O)C23CC4CC(CC(Cl)(C4)C2)C3)cc1OC,–,-13.6%
Cc1nn(Cc2ccccc2)c(C)c1CNC(=O)c1ccc(F)c(S(=O)(=O)N2CCOCC2)c1,–,-0.807%
CCn1c(SCC(=O)NNC(=O)c2ccc(OC)cc2)nnc1C(C)C,–,0%
COc1ccc(NC(=O)CN(Cc2ccccc2)S(C)(=O)=O)cc1OC,–,0.322%
O=C(Cc1cc(=O)[nH][nH]1)N/N=C/c1ccccc1[N+](=O)[O-],–,19.7%
CC(C)[C@H](NC(=O)N1CCn2c1nc1ccccc12)C(=O)NCCc1ccccc1,–,6.27%
COc1ccccc1C(=O)Nc1ccc(OCc2nnc3c4ccccc4c(C)nn23)cc1,20.6 µM (active),–
CCS(=O)(=O)NCCc1ccc(OC)c(OC)c1,–,-10.4%
COC(=O)c1ccc(CN2CCCC(C(=O)Nc3cccc(-n4cnnn4)c3)C2)cc1 (stereo unspecified),16.4 µM (active),–
COc1ccc(COC(=O)NC(C(=O)O)c2ccccc2)cc1 (stereo unspecified),–,0.779%
O=C(Nc1ccncc1)c1c(F)cccc1F,6.51 µM (active),–

Structure (SMILES),Potency,"activity change, negative = inhibition"
Nn1c(SCC(=O)NC2CCCc3ccccc32)nnc1C1CC1 (stereo unspecified),–,10.4%
COc1ccc(-c2cc(C(F)(F)F)nc(SCC(=O)Nc3ccc4c(c3)OCO4)n2)cc1OC,–,-18.9%
COc1ccccc1N1CCN(C(=O)c2ccc(S(=O)(=O)N3CCCCC3)cc2)CC1,–,-21.4%
CCn1nc(C(=O)NNC(=O)C2CSC3(C)CCC(=O)N23)c2ccccc2c1=O (stereo unspecified),–,10.3%
CN(C)/N=C/c1cc(Cl)cc([N+](=O)[O-])c1O,–,6.41%
O=C(/C=C/c1ccccc1)c1ccccc1O,–,24.6%
Cc1ccc(C(=O)OCC(=O)N2CC(C)CC(C)C2)cc1S(=O)(=O)N1CCCCC1 (stereo unspecified),–,-2.94%
NC(=O)c1ccc(Nc2ccc3nonc3c2[N+](=O)[O-])cc1,–,-11.4%
Cc1ccc(NC(=O)COc2coc(CN3CCc4ccccc4C3)cc2=O)cc1Cl,–,4.56%
CN[C@H](C(=O)NC[C@H]1O[C@@H](n2cnc3c(N)ncnc32)[C@H](O)[C@@H]1O)[C@@H](C)OCc1ccccc1,–,23.4%
COc1ccc(CCNC(=O)COC(=O)c2cnc(Cl)c(Cl)c2)cc1,–,14.7%
COc1ccc(C(=O)Nc2ccc(S(=O)(=O)Nc3onc(C)c3C)cc2)cc1OC,–,4.09%
CCOC(=O)N1CCN(C(=O)Cn2cnc3ccccc3c2=O)CC1,–,2.4%
CCNC(=S)N(CCc1c(C)[nH]c2ccc(C)cc12)Cc1ccco1,–,-19.7%
CC(=O)c1c(C)[nH]c(C(=O)COC(=O)CCOc2ccc(C)cc2)c1C,–,12.8%
Cc1cc2oc(=O)cc(CN(C)Cc3ccc(OC(F)F)cc3)c2cc1Cl,–,-14.2%
COc1ccc(-n2nc(C(=O)NCC(=O)Nc3cccc(C)n3)c3ccccc3c2=O)cc1,18.4 µM (active),–
CCCc1cc(=O)[nH]c(SCC(=O)Nc2sc3c(c2C#N)CCCC3)n1,–,2.43%
O=C(CCc1nnc2ccc(NCc3ccco3)nn12)Nc1cc(F)ccc1F,–,7.8%
COc1ccc(-c2c(C)cc3oc(=O)cc(-c4ccccc4)c3c2C)cc1F,–,19.1%
Cc1ccc(NC(=O)c2ccc(Cl)nc2)cc1S(=O)(=O)N1CCOCC1,23.1 µM (active),–
COc1ccc(C(=O)NC(=S)Nc2ccc(N3CCCC3)cc2)cc1OC,–,26.5%
Cc1ccc2[nH]cc(CCNC(=O)C3CCCCC3)c2c1,–,-2.4%

Structure (SMILES),Potency,"activity change, negative = inhibition"
Cc1noc(C)c1C(=O)OCC(=O)/C=C1\N(C)c2ccccc2C1(C)C,–,10.3%
Cc1cc(=O)oc2c3c(cc(OCC(=O)N[C@H](C(=O)O)c4ccccc4)c12)OC(C)(C)CC3,–,-12.2%
Cc1ccc(-c2nc(-c3cccnc3)sc2CC(=O)Nc2ccc(C)c(Cl)c2)cc1,16.4 µM (active),–
COc1cc(C(O)c2nc3ccccc3n2C)cc(OC)c1OC (stereo unspecified),–,5.28%
Cc1cc(C(=O)OCC(=O)N2c3ccccc3NC(=O)C2(C)C)c(C)n1-c1ccccc1,29.1 µM (active),–
CCC1=Nc2cc(C(=O)NCCN3CCCC3)ccc2Sc2ccc(C)cc21,–,-1.4%
O=C(CSc1ccccc1)Nc1cccc(S(=O)(=O)N2CCCCC2)c1,–,1.06%
NC(=O)c1nsc(C(=O)N(CC(=O)NCc2ccc(F)cc2)Cc2ccco2)c1N,–,11.5%
CCn1ccnc1CN1CCCC(C(=O)c2ccc3c4c(cccc24)CC3)C1 (stereo unspecified),–,8.93%
Cn1c(=O)c2c(nc(NCc3ccccc3)n2CC(N)=O)n(C)c1=O,–,-6.05%
CCC1CCCCN1C(=O)CSc1nc2c(c(=O)n1C)SC(C)C2 (stereo unspecified),–,-8.54%
CN(c1ccccc1)S(=O)(=O)c1ccc(Cl)c(C(=O)NCCc2c[nH]c3ccccc23)c1,18.4 µM (active),–
Cc1ccc(C)c(N2CCN(C(=O)Cn3ncn4cccc4c3=O)CC2)c1,–,-9.5%
O=C(COC(=O)c1ccco1)Nc1ccc(Cl)cn1,–,23.5%
CC(OC(=O)c1ccc([N+](=O)[O-])cc1)C(=O)NCC1CCCCC1 (stereo unspecified),–,-18.6%
CCOC(=O)[C@H]1[C@H]2COc3cc(OC)ccc3[C@@H]2N2C(=O)CN(Cc3ccc(Cl)cc3)C(=O)[C@@]12C,–,-4.83%
CCC(C(=O)NCc1cccnc1)n1nc(C)c2sc3ccccc3c2c1=O (stereo unspecified),–,-1.1%
O=C(c1ccc(Cl)c(S(=O)(=O)N2CCCCC2)c1)N1CCCCCC1,–,2.35%
Cc1nn(-c2ccccc2)c(C)c1C(=O)OCC(=O)NC(=O)NC1CCCCC1,–,-26.1%
COc1cccc(NC(=O)CCc2nnc3ccc(N4CCC(C)CC4)nn23)c1,–,-10.8%
COc1ccccc1NC(=O)COC(=O)CNC(=O)C1CCCCC1,–,14.3%
COc1ccc2[nH]c3c(c2c1)CCN1C(=O)C(CC(=O)NCCc2ccccn2)C[C@H](C(=O)N2CCOCC2)[C@@]31C (stereo partly specified),–,12.1%
